Rows were chosen to be rich in hits. Some 9% of all compounds tested hit in one or more screens of this group.
BAZ2B inh – inhibitors of human BAZ2B bromodomain; 360,000 tested, 4.4% active; Potency, µM (top dose mostly 114 µM), for the others: at the top dose activity change, negative = inhibition, usual class: inhibitors; AlphaScreen BAZ2B-H3K14Ac peptide displacement; Q9UIF8; also: % is scaled to controls: 0 for no effect and ±100 for the full control effect; nearly all actives have a fitted effect of over 60% in size
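Compounds, titrated to a top concentration of 110 uM, were incubated 30 min at room temperature with preformed BAZ2B/acetyl-K14 H3 peptide complex (50 nM each). Proximity signal was measured by AlphaScreen after 20 min with beads.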
HP1b binding inh – blocks HP1-beta chromodomain binding to methylated histone tails; Potency, µM (doses to about 114 µM), for inactives: at the top dose activity change, negative = inhibition, most hits filed as inhibitors; AlphaScreen HP1-beta / biotin-H3K9me3 peptide binding; 390,000 tested, 0.56% active; P83916; also: nearly all actives have a fitted effect of over 70% in size
Target sequence (P83916 whole entry, looked up): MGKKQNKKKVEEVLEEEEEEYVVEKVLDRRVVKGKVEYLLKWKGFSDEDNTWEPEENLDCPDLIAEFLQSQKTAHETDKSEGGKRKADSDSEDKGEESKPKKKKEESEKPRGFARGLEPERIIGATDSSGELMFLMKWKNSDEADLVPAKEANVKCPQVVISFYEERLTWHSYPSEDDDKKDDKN
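AlphaScreen: HP1-beta (50 nM) preformed 30 min with biotin-H3(1-18)K9me3 peptide (50 nM) in PBS pH 7.4, 0.01% Tween-20. Compound added for 30 min at RT, then streptavidin donor/nickel chelate acceptor beads (10 ug/mL) for 30 min.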
JMJD2A Tudor inh – inhibitors of human JMJD2A Tudor domain | AlphaScreen JMJD2A-Tudor / H3K4me3 peptide binding | Potency, µM (doses to about 114 µM), inactives show at the highest dose activity change, negative = inhibition, most hits filed as inhibitors | O75164 | 390,000 tested, 4.4% active; also: % is scaled to controls: 0 for no effect and ±100 for the full control effect; nearly all actives have a fitted effect of over 50% in size
G9a inh – G9a (human) methyltransferase inhibition | G9a H3K9 monomethylation, AlphaScreen, 2 h | Potency, µM (series often up to 102 µM), inactives show at the highest dose activity, negative = inhibition, actives largely listed as inhibitors | 350,000 tested, 8.8% active; also: % is scaled to controls: 0 for no effect and ±100 for the full control effect; nearly all actives have a fitted effect of over 75% in size
Target sequence (Q96KQ7 913-1193 limits assumed): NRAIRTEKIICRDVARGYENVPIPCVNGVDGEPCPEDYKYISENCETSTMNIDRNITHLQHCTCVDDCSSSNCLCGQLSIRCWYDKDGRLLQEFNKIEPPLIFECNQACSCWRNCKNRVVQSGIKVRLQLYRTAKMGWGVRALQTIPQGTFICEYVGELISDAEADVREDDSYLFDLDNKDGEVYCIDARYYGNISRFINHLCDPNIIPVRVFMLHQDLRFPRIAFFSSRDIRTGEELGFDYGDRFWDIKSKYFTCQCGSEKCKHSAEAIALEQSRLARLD
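Compounds were preincubated with 20 nM G9a for 15 min, after which biotinylated H3K9 peptide (500 nM) and SAM (20 uM) started a 2 h room-temperature reaction. Monomethylated product was quantified by antibody-based AlphaScreen chemiluminescence.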
12-LOX inh – inhibitors of human 12S-lipoxygenase ALOX12 | purified 12hLO, xylenol orange hydroperoxide absorbance | 580,000 tested, 1.1% active | Potency, µM (titrated, usually from 108 µM), for the others: at the top dose activity change, negative = inhibition, usual class: inhibitors | AID 1671190 | P18054; also: % is scaled to controls: 0 for no effect and ±100 for the full control effect
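Purified human 12hLO (150 nM final) in 25 mM Hepes, 0.01% Triton X-100, pH 7.0 was preincubated 15 min at room temperature with compound. Then 40 uM arachidonic acid was added, 30 min. Hydroperoxide was read by Fe-XO absorbance ratio 573/405 nm.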
PLK1 PBD inh – inhibitors of human PLK1 polo-box domain binding | P53350 | Plk1 PBD binding of FITC phosphopeptide, fluorescence polarization | Potency, µM, for inactives: max response, negative = inhibition, usual class: inhibitors | 360,000 tested, 2.8% active | AID 720504; also: series mostly up to about 57 µM; % is scaled to controls: 0 for no effect and ±100 for the full control effect; nearly all actives have a fitted effect of over 65% in size
Starred values were filed as active, the others as inactive; u = inconclusive; x = no result shown; ! = repeats disagree; [ ] = another dose, or the depositor's remark. Calls follow the shape of the dose curve; as a rule, active = well fitted curve in the direction sought with a large enough effect; inconclusive = small, poorly fitted or top-dose-only effect, or another doubt; inactive = no such curve, though single readings can be large; an effect the other way counts as inactive or inconclusive. Potency is read from the fitted curve at half-maximal effect.

SMILES	BAZ2B inh	HP1b binding inh	JMJD2A Tudor inh	G9a inh	12-LOX inh	PLK1 PBD inh
COc1ccc(C2CC(c3cccc(OC)c3)n3nc(N)nc3N2)cc1 (configuration not stated)	-2%	45%	-13%	9%	18%[57.4 µM]	-1%
CCOC(=O)C1=C(C)N(CCCC(=O)O)C(=O)NC1c1ccccc1Cl (configuration not stated)	x	18%	-12%	x	10%	-10%
COc1ccc(CN2CCCN(C)CC2)c(OC)c1C	u	u	8.9µM*	x	-19%	-14%
Cc1c(C(=O)NCc2cccnc2)oc2ccc(S(=O)(=O)N3CCCC(C)C3)cc12 (configuration not stated)	-2%	33%	-7%	u	0%	1%
COc1ccc(OC)c(CNC(=O)Cc2ccc(NC(=O)N3CCCCc4ccccc43)cc2)c1	-31%	9%	-32%	-5%[59 µM]	-6%	x
CN(C)C(=O)c1ccc(-c2nc(Nc3ccncc3)c3ccccc3n2)cc1	x	x	x	x	-16%	x
COc1ccc(N2CCN(C(=O)c3cccc(NC(=O)c4nsc5ccccc45)c3)CC2)cc1	7.9µM*	u	u	10µM*	-13%	x
NC(=O)[C@@H]1CN(C(=O)C2CC2)C[C@H]1COc1ccccc1	x	x	x	x	24%	x
COc1cccc(NC(=O)c2nc(S(C)(=O)=O)ncc2Cl)c1	-17%	83%	-5%	35µM*	-21%	24µM*
O=C1c2ccccc2-c2onc3ccc(N4CCCC4)c1c23	14µM*	20µM*	u	10µM*	u	u
O=C(O)CSc1nnnn1C1CCCCC1	5%	5%	28µM*	15%[0.501 µM]	-16%	15µM*
CCCC(=O)N1CCN(c2ccc(NC(=O)c3cccs3)cc2)CC1	u	u	u	27%[59 µM]	13%	24µM*
O=C(CSc1ccccc1)N1CCN(S(=O)(=O)c2ccccc2)CC1	-3%	21%	-18%	3%[12.7 µM]	-13%	12µM*
Cc1c(Cl)cccc1NC(=O)CCN1CCN(C)CC1	5%	23%	2%	-3%	0%	1%
Cc1c2c(=O)n(-c3ccc(F)cc3)[nH]c2cc(=O)n1Cc1ccccc1	x	x	x	x	11µM*	x
Cc1ccc(SCc2c(C#N)c3ccccc3n2C)cc1	73%	62%	-27%[11.4 µM]	64%[59 µM]	18%	5.3µM*
O=C(Nc1ccccc1C(F)(F)F)c1c(Cl)cccc1Cl	x	x	x	x	-9%	x
CCOC(=O)C1CCN(Cc2nc(-c3ccc(OC)c(OC)c3)no2)CC1	1%	20%	-11%	-7%[59 µM]	-7%	4%
O=C(c1cc(F)ccc1F)C1CCCN(C(=O)CCCN2CCCCC2=O)C1 (configuration not stated)	0%	23%	-11%	5%	-8%	-6%
O=C(/C=C/c1ccc(Cl)c(Cl)c1)NC1=NCCS1	-15%	-11%	-27%[57.1 µM]	25%	-1%	21µM*
COC(=O)CC1C(=O)NCCN1C(=S)NC(=O)c1sc2ccccc2c1Cl (configuration not stated)	u	12%	1%[11.4 µM]	u	u	19µM*
O=C1CCC2=C1C1(CCCC1)N=C(Nc1nc3ccccc3o1)N2	x	x	-22%	x	x	x
CCOC(=O)C1CCN(S(=O)(=O)c2ccc3c(c2)CCCN3C(C)=O)CC1	-6%	77%	-2%	-7%	-21%	-11%
CN(C)c1cccc(C(=O)N[C@@H]2COCC[C@H]2Oc2ccc(CO)cc2)c1	x	x	x	x	27%	x
COC(=O)c1c(SCC(=O)Nc2cc(OC)cc(OC)c2)[nH]c2ccc(C)cc2c1=O	-15%	43%	-30%	-24%[59 µM]	-6%	x
SMILES	BAZ2B inh	HP1b binding inh	JMJD2A Tudor inh	G9a inh	12-LOX inh	PLK1 PBD inh
CS(=O)(=O)c1ccc2nc(NC(=O)c3ccccc3)sc2c1	3%	57%	0%	31%	-6%	-9%
COC(=O)C1=C(C)NC(=O)NC1c1ccc(-c2ccccc2Cl)o1 (configuration not stated)	11%	-10%	-23%[11.4 µM]	u	-11%	19µM*
Cc1ccc(-c2ccc(CCC(=O)O)n2NC(=O)c2cccs2)cc1	11µM*	10%	-16%	u	121%	-2%
Cc1ccc(-n2nc(C)cc2NC(=O)c2ccc(C)s2)cc1	10%	26%	7%	79µM*	-16%	-7%
CCOC(=O)C1=C(C)NC(=O)NC1c1ccc(N(CC)CC)cc1 (configuration not stated)	-37%	10%	u	45µM*	-4%	-4%
C=CCc1cc(Cl)ccc1OCCn1ccnc1	50µM*	u	20µM*	7.1µM*	u	-7%
CCOC(=O)C1=C(C)NC(=O)NC1c1ccc(-c2ccc(Cl)cc2)o1 (configuration not stated)	-24%	14%	-26%	-9%	-24%	-9%
CC12CCC(C(=O)n3c1nc1ccccc13)C2(C)C (configuration not stated)	-2%	25%	-8%	-4%	1%	-9%
Cc1cc(=S)[nH]c2ccccc12	-25%	17%	-30%	2.8µM*	u	u
CCC(C)Sc1cc(-c2nc3ccc(Cl)cn3c2NC2CCCCC2)ccc1OC (configuration not stated)	x	12%	u	x	40µM*!	1%
CC(C)(C)C(=O)Nc1ccccc1C(=O)NCc1ccco1	3%	29%	-8%	5%	103%	-16%
Cc1ccc(C(NC(=O)N2CC(C)OC(C)C2)C(Cl)Cl)cc1F (configuration not stated)	34%	43%	-8%	79µM*	u	-1%
Cc1ccc2c(CSc3nnc(C4CC4)n3N)cc(=O)oc2c1	21%	34%	-15%	50µM*	6%	-5%
CS(=O)(=O)c1ccc(SCC(=O)NC2CCS(=O)(=O)C2)c([N+](=O)[O-])c1 (configuration not stated)	-9%	17%	1%	32µM*	-29%	-24%
CCCn1c(NCc2ccco2)nc2ccccc21	-9%	12%	-13%	16%[59 µM]	23%	-2%
Cc1c(N2C(=O)/C(=C3\C(=O)N(CC(=O)O)c4ccccc43)SC2=S)c(=O)n(-c2ccccc2)n1C	79µM*	5%	-20%	x	u	u
CCOc1ccc(C(=O)CCCC(=O)c2ccc(OCC)cc2)cc1	-15%	47%	-10%	11%	3%	-3%
Cc1ccc(N=Nc2ccc(O)cc2)c(Br)c1	45µM*	u	35µM*	x	3%	-7%
CN(C)c1ccc(CNC(=O)C2CCN(S(=O)(=O)c3ccc4c(c3)CCCC(=O)N4)CC2)cc1	u	3%	u	45µM*	8%	-14%
CCCc1nnc(NC(=O)CS(=O)(=O)c2ccccc2)s1	-2%	u	u	u	-7%	-29%
CCc1cc(-c2n[nH]c(=S)n2CC)cs1	-12%	-14%	8.9µM*	u	u	u
CCn1c(C(c2ccccc2)c2ccccc2)n[nH]c1=S	-7%	-5%	32µM*	7.9µM*	u	-5%
O=C(NCc1ccccn1)c1coc(=O)c(Br)c1	18µM*	25%	u	u	79%	-11%
COCCNCCCCOc1c(Cl)cc(C)cc1Br	50µM*	-17%	3.2µM*	x	u	-9%

Bioassay records (PubChem)
